Assay outcomes as filed in PubChem.
Most compounds without a hit are left out; they make up all but 0.38% or so of the library.
Rac1 mut GTP: GTP binding modulators of activated mutant Rac1, primary screen, biochemical, bead-based flow cytometry, multiplex, fluorescent GTP; GST-Rac1 activated beads; actives lie on both sides; 100% means binding = to untreated wells; percent activity (GTP binding), % at 10 µM; Ras-related C3 botulinum toxin substrate 1 (Homo sapiens), P63000; 190,000 tested, 0.11% active; AID 764, 2007;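 active = GTP binding at least 20 percentage points away from the 100% baseline, in either direction, so actives lie on both sides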
Rac1 wt GTP bind: wildtype Rac1 GTP binding modulators, primary screen, biochemical, GST-Rac1 beads, flow cytometry, multiplex. GTP binding activity (% of control), % at 10 µM. fluorescent GTP binding; actives lie on both sides; 0 = cold GTP competed, 100 = untreated. AID 757, 2007. 190,000 tested, 0.27% active;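 active = GTP binding activity at least 20 points away from the 100% control level, either lower or higher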
Rab2A wt mod: modulators of GTP binding to Rab2A wildtype, primary screen, biochemical, dog, bead-based flow cytometry, multiplex; GTP binding activity, % at 10 µM; Ras-related protein Rab-2A (Canis lupus familiaris), P61105; GST-Rab2 wt beads, Bodipy-GTP binding; 190,000 tested, 0.19% active; AID 760, 2007;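 active = GTP binding activity at least 20 points away from 100%, either lowered or raised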
Cdc42 wt: modulators of GTP binding to wildtype Cdc42, primary screen, biochemical, multiplex bead flow cytometry, Bodipy-GTP; Cell division control protein 42 homolog (Homo sapiens), P60953; GST-Cdc42 beads; actives lie on both sides; percent activity (GTP binding), % at 10 µM; 190,000 tested, 0.2% active;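 active = percent activity GTP binding at least 20 points away from the 100% baseline, either down as inhibitor or up as activator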;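 also: median bead fluorescence of bound Bodipy-FL-GTP at 100 nM; below 100% means less GTP binding so inhibitor and above means activator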
Target sequence (P60953 whole entry, looked up): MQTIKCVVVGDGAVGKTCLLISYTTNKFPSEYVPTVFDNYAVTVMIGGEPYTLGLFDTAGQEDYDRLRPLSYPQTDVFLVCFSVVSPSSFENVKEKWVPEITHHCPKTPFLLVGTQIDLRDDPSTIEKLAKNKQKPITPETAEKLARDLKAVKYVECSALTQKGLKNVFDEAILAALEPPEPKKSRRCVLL
Rab7 wt modul: modulators of GTP binding to Rab7, primary screen, biochemical, wildtype, multiplex bead flow cytometry; AID 758, 2007; GST-Rab7 beads, fluorescent GTP binding; actives lie on both sides; untreated = 100%, excess cold GTP = 0%; GTP binding activity (percent of control), % at 10 µM; 190,000 tested, 0.055% active;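 active = fluorescent GTP binding to Rab7 beads changed by at least 20 points from the 100% baseline, either direction, mostly lower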;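 also: median green fluorescence of bound Bodipy-FL-GTP per Rab7 bead population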
HRas wt GTP bind: modulators of GTP binding to HRas wildtype, primary screen, biochemical, bead-based flow cytometry, multiplex; GTPase HRas (Homo sapiens), P01112; GST-Ras wt beads, Bodipy-FL-GTP binding; actives lie on both sides; GTP binding activity, % at 10 µM; 190,000 tested, 0.14% active; AID 759, 2007;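 active = GTP binding activity at least 20% away from the 100% baseline, either lowered as inhibitor or raised as activator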
Target sequence (P01112 whole entry, looked up): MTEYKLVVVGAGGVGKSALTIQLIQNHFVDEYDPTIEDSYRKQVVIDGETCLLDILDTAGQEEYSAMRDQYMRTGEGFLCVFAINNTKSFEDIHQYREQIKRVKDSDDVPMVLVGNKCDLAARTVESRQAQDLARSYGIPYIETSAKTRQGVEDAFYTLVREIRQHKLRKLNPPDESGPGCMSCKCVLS
Each line names hits and unclear results; the compound was inactive in the other large screens; [ ] = another dose, or the depositor's remark.

COc1cc(NS(=O)(=O)c2ccc(NC(=O)/C=C/c3cccc([N+](=O)[O-])c3)cc2)ncn1	Rac1 wt GTP bind 79
COCCCNc1c2c3c(cccc3[nH]c1=O)C(=O)c1ccccc1-2	none
Cc1cc(NC(=O)CSc2nc3ccccc3c(=O)n2C2CCCC2)no1	none
O=C(O)c1cccc(S(=O)(=O)Nc2ccccc2Cl)c1	none
COc1ccccc1C(=O)N=Nc1c(O)[nH]c2ccc([N+](=O)[O-])cc12	Rac1 mut GTP 66, Rac1 wt GTP bind 45, Rab2A wt mod 51, Cdc42 wt 51, Rab7 wt modul 66, HRas wt GTP bind 53
CCN1C(=O)/C(=C/C=C2/Sc3ccc4ccccc4c3N2CCO)SC1=S	Rac1 wt GTP bind 75, Cdc42 wt 78, HRas wt GTP bind 78
Cc1ccc(C(=O)Nn2c(O)c(C=C3N=c4ccccc4=N3)sc2=S)cc1	Rac1 mut GTP 79, Rac1 wt GTP bind 72, Cdc42 wt 73, HRas wt GTP bind 73
O=C(O)CC1=C(Nc2ccccc2)C(=O)N(c2ccccc2)C1c1ccc(Br)cc1 (centres undefined)	none
O=C(/C=C/c1ccccc1)NC(NC(=S)Nc1ccc(C(=O)O)cc1)C(Cl)(Cl)Cl (centres undefined)	Rab2A wt mod 79
CS(=O)(=O)N(Cc1ccccc1)c1ccc(C(=O)Nc2cccnc2)cc1	none
COc1cc2[nH]c(=S)nc(NC3CCCCCC3)c2cc1OC	Rac1 wt GTP bind 60, Rab2A wt mod 69, Cdc42 wt 69, HRas wt GTP bind 66
COc1ccc2nc(NNC(=O)c3cc(=O)c4ccccc4o3)sc2c1	none
Oc1ccc(/C=N/Nc2nc(-c3ccc(Cl)cc3)cc(C(F)(F)F)n2)cc1	none
CCOC(=O)c1c2c3c(c(Cl)ccc3[nH]c1=O)C(=O)c1ccccc1-2	Rac1 mut GTP 65, Rac1 wt GTP bind 45, Rab2A wt mod 44, Cdc42 wt 41, HRas wt GTP bind 44
N#Cc1c(C(F)(F)F)cc(-c2ccc(Cl)cc2)[nH]c1=O	Rac1 mut GTP 78, Rac1 wt GTP bind 78, Cdc42 wt 76, Rab7 wt modul 78
O=S1(=O)CCC(NC(=S)N2CCOCC2)C1 (centres undefined)	none
O=C(NC(NCc1cccnc1)C(Cl)(Cl)Cl)c1cccc2ccccc12 (centres undefined)	none
COc1ccc(CN2C(=O)/C(=C/c3ccc(-c4ccc(Cl)c(C(=O)O)c4)o3)SC2=S)cc1	Rac1 mut GTP 76, Rac1 wt GTP bind 76, Rab2A wt mod 79, Cdc42 wt 75, HRas wt GTP bind 73
CC(C)NC(=S)N=Nc1c(O)[nH]c2ccc([N+](=O)[O-])cc12	Rac1 wt GTP bind 62, Rab2A wt mod 68, Cdc42 wt 68, HRas wt GTP bind 72
Cc1ccc(-c2c[n+](CC(=O)Nc3cc(=O)n(C)c(=O)n3C)c3n2CCC3)cc1	none
COc1ccc(/C=N/Nc2ncnc3sc(C)c(C)c23)cc1	none
O=C(NCc1cccs1)C1CC(=O)N(c2ccc(Cl)cc2)C1 (centres undefined)	none
CCOC(=O)Cn1c(=O)c2c(nc(N3CCCCC3)n2C)n(C)c1=O	Rac1 wt GTP bind 142[activator], Cdc42 wt 123[activator]
CCOC(=O)c1c2c3c(cccc3[nH]c1=O)C(=O)c1ccccc1-2	Rac1 wt GTP bind 76, Rab2A wt mod 65, Cdc42 wt 63, HRas wt GTP bind 66
CCOC(=O)c1cc(C(=O)OCC)c(=O)[nH]c1C	none
CC1=NC(=O)C(N=Nc2ccccc2C(=O)O)N1c1ccccc1 (centres undefined)	Rac1 wt GTP bind 79
Cc1ccc(C(=O)NCC(=O)OCC(=O)Nc2ccccc2C#N)s1	none
COc1cc(/C=N/Nc2ccc(F)cc2F)cc(OC)c1OC	none
Cc1ccc(/C=C2\SC(=S)N(Cc3ccccc3)C2=O)o1	none
CN1CCN(C(=S)c2cn(CCOc3ccccc3F)c3ccccc23)CC1	none
O=c1c2ccccc2nc2c3ccccc3c(Cl)nn12	Rac1 wt GTP bind 69, Rab2A wt mod 78
COc1cc2c(-c3ccc(O)cc3)nc3c(c(C)nn3-c3ccccc3)c2cc1OC	none
Cc1cc(C(=O)Oc2cccnc2)ccc1[N+](=O)[O-]	none
